Results as given in the supplement of paper PMC10981050.
“And” between values parts separate entries of the source, which are not always exact repeats. Identical values can stand only once. Counter-ions that a name gives are not always drawn.

What was measured:
Test in all cases: cell viability relative to vehicle control; higher = less cytotoxic
Details in all cases: 10 µM
K562 = test system: K562
In short: (§1)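 Each screen used CRISPR-edited mutant and wild-type clones from four leukaemia lines. Compounds were acoustically dispensed at a single 10 µM dose, and CellTiter-Glo luminescence was read after 48 h with the supernatant first removed. Viability was analysed in Genedata Screener and given as percent of the on-plate vehicle control.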

MARIMO = test system: MARIMO
In short: as §1

MOLM14 = test system: MOLM14
In short: as §1

OCI-AML2 = test system: OCI-AML2
In short: as §1

Row | Structure (SMILES) | cell viability (K562; SRSF2 genotype: SRSF2 P95H/wt) | cell viability (K562; SRSF2 genotype: SRSF2 wt/wt) [%] | cell viability (MARIMO; SRSF2 genotype: SRSF2 P95H/wt) [%] | cell viability (MARIMO; SRSF2 genotype: SRSF2 wt/wt) [%] | cell viability (MOLM14; SRSF2 genotype: SRSF2 P95H/wt) [%] | cell viability (MOLM14; SRSF2 genotype: SRSF2 wt/wt) [%] | cell viability (OCI-AML2; SRSF2 genotype: P95H/wt) [%] | cell viability (OCI-AML2; SRSF2 genotype: wt/wt) [%]
1 | CCOc1cc(C(C)(C)C)ccc1C1=N[C@@](C)(c2ccc(Cl)cc2)[C@@](C)(c2ccc(Cl)cc2)N1C(=O)N1CCN(CCCS(C)(=O)=O)CC1 | 80.8% and 82.7% | 79.8 | 91.2 | 107 | 0.32 | 0.35 | 0.58 | 13.8
2 | Cc1nccn1CC1CCc2c(c3ccccc3n2C)C1=O (stereo not given) [Ondansetron hydrochloride (Zofran)] | 96.1% and 89.4% | 93.8 | 88.4 | 95.6 | 102 | 98.9 | 95.5 | 101
3 | O=C(O)P(=O)(O)O [Foscarnet Sodium] | 106% and 108% | 107 | 101 | 108 | 101 | 109 | 112 | 95.6
4 | Cc1ncc(CO)c(CO)c1O [Metadoxine] | 99.4% and 100% | 104 | 98.1 | 103 | 101 | 103 | 101 | 114
5 | Clc1cccc(CN=C2Nc3ccccc3NC23CCNCC3)c1 [Liproxstatin-1] | 68.8% and 75.6% | 70 | 73 | 70.1 | 68.9 | 80.1 | 93.5 | 71.5
6 | Cc1cnc(Nc2ccc(OCCN3CCCC3)cc2)nc1Nc1cccc(S(=O)(=O)NC(C)(C)C)c1 | 1.46% and 2.3% | 2.29 | 6.76 | 10.9 | 0.67 | 0.58 | 0.71 | 1.39
7 | O=C(C[S+]([O-])Cc1ccco1)NC/C=C\COc1cc(CN2CCCCC2)ccn1 (stereo not given) [Lafutidine] | 104% and 105% | 102 | 104 | 104 | 96.9 | 101 | 105 | 108
8 | Cc1ccc(C(=O)N(CCCN)[C@@H](c2oc3cc(Cl)ccc3c(=O)c2Cc2ccccc2)C(C)C)cc1 | 0.65% and 0.76% | 0.52 | 0.39 | 0.45 | 0.45 | 0.45 | 0.35 | 0.4
9 | O=Cc1ccc(CO)o1 [5-Hydroxymethylfurfural] | 91.8% and 86.8% | 84 | 85 | 95.1 | 86.9 | 91.3 | 85.6 | 92.7
10 | COc1cc(C=CC=O)ccc1O [Ferulaldehyde] | 102% and 97.5% | 98.5 | 97 | 103 | 89.6 | 97.7 | 95.6 | 111
11 | CCCCC(=O)O[C@H]1CC[C@H]2[C@@H]3CCc4cc(O)ccc4[C@H]3CC[C@]12C [Estradiol valerate] | 84.7% and 95.4% | 94.2 | 84.7 | 69.3 | 69.9 | 69.2 | 45 | 30.4
12 | Cc1nc(C#Cc2ccnc(Cl)c2)c(C)n1-c1ccc(OC(F)(F)F)cc1 | 75.6% and 89.6% | 75.7 | 82.7 | 88.9 | 78.8 | 80.2 | 55.7 | 68.7
13 | CC(=O)/N=c1/sc(S(N)(=O)=O)nn1C [Methazolamide] | 109% and 102% | 95.2 | 106 | 111 | 98.5 | 102 | 100 | 105
14 | Clc1ccc2c(c1)CCc1cccnc1C2=C1CCNCC1 [Desloratadine] | 90.9% and 102% | 93.2 | 80.7 | 83.5 | 88.8 | 94.3 | 94.8 | 81.9
15 | NC1CC1c1ccc(-c2cccc(O)c2)cc1 (stereo not given) | 96.2% and 104% | 97.1 | 88.3 | 106 | 99.4 | 99.1 | 87 | 92
16 | CC(=O)OCC(=O)NCCCOc1cccc(CN2CCCCC2)c1 [Roxatidine acetate HCl] | 102% and 97.3% | 96.1 | 93.7 | 103 | 101 | 101 | 92 | 94.8
17 | C=C1/C(=C\C=C2/CCC[C@]3(C)[C@@H]([C@H](C)/C=C/[C@H](C)C(C)C)CC[C@@H]23)C[C@@H](O)C[C@@H]1O [Doxercalciferol (Hectorol)] | 81.4% and 88.8% | 86.5 | 69.6 | 46.8 | 68.5 | 70.8 | 55.3 | 73
18 | OC[C@H]1O[C@H](O[C@H]2[C@H](O)[C@@H](O)C(O)O[C@@H]2CO)[C@H](O)[C@@H](O)[C@@H]1O (mixture of isomers) [Maltose] | 96.1% and 91.6% | 99.6 | 102 | 102 | 98.9 | 98.9 | 96.6 | 104
19 | COc1ccc(CCNCC(O)COc2cccc(C)c2)cc1OC (stereo not given) [Bevantolol hydrochloride] | 92.7% and 89.9% | 88.2 | 82.8 | 93.4 | 90.6 | 91.2 | 81.8 | 84.8
20 | CC(=CCNc1ncnc2nc[nH]c12)CO [Trans-Zeatin] | 100% and 95.4% | 104 | 99 | 108 | 98.3 | 103 | 104 | 97.4
